Assay results as given in the supplement of paper PMC10849652.
Of roughly 7,900 targets only a part is listed; those with a hit were picked by preference. About 0.6% of all pairs of compound and target were hits.

Compound: CC(C)C[C@@H](C=O)NC(=O)[C@H](CC(C)C)NC(=O)[C@H](CC(C)C)NC(=O)OCc1ccccc1
Assay: log2 fold change, soluble protein after heating vs DMSO (PISA); higher = thermal stabilisation; K562 cells, 10 uM, 30 min; active = over 0.2 and 3.5 SD of the protein, either way, in both replicates (recomputed)
Method in brief: (§1)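 Soluble protein was defined as the supernatant after 21,000xg for 90 min. It came from K562 cells at 2×10^6 cells/mL given 10 μM compound for 30 min, heated in aliquots for 3 min across 48°C-58°C, pooled, and extracted in PBS with 0.5% NP-40 at 4°C, and was quantified by TMTpro 16plex LC-MS/MS with equalised channel sums. Thermal stability against control samples, from duplicates, is reported as log2 fold change.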

UniProt Q9Y5K5, sequence (Q9Y5K5 whole entry, looked up): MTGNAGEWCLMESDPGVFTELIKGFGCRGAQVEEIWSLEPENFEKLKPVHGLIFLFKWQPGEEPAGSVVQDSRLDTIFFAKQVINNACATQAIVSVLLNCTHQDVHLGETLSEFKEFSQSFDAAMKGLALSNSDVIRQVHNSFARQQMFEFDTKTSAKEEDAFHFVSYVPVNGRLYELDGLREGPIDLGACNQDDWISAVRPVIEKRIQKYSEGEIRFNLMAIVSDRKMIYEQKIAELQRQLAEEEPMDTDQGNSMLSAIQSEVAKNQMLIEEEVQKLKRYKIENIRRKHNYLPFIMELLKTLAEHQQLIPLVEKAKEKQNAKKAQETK
UniProt O14980, sequence (O14980 whole entry, looked up): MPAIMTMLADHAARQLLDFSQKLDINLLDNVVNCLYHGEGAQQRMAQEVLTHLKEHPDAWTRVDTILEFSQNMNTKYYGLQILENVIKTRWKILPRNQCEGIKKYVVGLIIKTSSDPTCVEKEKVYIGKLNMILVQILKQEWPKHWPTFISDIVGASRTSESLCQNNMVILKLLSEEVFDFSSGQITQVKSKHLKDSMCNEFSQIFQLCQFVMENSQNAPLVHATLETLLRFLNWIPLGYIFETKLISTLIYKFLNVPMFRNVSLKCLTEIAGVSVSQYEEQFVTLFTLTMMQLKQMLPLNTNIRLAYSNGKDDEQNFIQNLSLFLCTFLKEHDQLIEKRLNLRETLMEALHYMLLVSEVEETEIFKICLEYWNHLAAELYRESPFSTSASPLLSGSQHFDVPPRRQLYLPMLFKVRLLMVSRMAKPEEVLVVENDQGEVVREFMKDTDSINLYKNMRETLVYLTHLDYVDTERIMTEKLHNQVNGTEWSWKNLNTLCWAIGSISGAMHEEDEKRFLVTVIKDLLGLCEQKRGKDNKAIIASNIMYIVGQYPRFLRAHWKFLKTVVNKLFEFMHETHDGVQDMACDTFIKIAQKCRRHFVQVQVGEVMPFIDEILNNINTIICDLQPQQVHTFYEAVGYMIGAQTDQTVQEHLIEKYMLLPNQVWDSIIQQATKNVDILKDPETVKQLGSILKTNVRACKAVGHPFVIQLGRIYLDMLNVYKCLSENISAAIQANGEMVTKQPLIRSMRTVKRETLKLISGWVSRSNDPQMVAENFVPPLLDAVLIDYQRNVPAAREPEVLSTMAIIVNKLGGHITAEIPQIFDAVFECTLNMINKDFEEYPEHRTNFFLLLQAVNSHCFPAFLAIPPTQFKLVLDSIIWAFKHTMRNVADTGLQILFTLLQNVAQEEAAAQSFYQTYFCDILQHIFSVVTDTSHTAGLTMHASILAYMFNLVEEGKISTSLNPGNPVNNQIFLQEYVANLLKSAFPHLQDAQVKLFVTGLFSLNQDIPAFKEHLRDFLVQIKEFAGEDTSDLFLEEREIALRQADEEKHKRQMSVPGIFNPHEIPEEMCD
UniProt O95379, sequence (O95379 whole entry, looked up): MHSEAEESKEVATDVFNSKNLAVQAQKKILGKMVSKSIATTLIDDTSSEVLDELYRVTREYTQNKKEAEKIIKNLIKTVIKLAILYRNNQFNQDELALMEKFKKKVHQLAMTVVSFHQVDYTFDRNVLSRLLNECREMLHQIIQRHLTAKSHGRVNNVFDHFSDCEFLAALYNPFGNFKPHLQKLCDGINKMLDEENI
UniProt Q9NQ34, sequence (Q9NQ34 whole entry, looked up): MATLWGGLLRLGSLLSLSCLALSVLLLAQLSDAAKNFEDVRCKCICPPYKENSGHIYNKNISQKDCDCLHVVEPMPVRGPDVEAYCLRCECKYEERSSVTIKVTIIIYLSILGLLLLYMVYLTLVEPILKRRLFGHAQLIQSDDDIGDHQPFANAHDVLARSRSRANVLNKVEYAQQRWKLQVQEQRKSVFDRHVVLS
UniProt O94967, sequence (O94967 whole entry, looked up): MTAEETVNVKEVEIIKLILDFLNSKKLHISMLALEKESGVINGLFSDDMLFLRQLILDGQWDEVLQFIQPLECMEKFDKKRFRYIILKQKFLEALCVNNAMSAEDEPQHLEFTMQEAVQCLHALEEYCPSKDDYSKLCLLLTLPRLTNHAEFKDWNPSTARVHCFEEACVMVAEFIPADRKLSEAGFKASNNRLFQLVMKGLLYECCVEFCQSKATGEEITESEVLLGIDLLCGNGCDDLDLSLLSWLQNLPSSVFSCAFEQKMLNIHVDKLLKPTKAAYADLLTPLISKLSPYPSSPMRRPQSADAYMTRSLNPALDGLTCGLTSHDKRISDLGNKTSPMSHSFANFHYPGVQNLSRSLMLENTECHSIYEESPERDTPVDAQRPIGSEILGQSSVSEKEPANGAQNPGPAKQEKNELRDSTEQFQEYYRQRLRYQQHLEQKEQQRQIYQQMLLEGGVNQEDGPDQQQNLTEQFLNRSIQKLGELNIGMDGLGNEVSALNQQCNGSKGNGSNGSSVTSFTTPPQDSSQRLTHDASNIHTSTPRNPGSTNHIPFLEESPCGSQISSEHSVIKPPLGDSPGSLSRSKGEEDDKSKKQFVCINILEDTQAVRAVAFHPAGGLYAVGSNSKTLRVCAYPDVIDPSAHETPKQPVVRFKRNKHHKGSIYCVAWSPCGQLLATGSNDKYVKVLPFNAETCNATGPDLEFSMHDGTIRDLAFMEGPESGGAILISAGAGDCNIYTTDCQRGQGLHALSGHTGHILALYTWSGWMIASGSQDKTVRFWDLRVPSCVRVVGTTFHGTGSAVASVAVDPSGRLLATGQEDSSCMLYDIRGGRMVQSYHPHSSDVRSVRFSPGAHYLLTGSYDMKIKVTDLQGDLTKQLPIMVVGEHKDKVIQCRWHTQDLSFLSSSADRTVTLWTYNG
UniProt Q5BJH2, sequence (Q5BJH2 whole entry, looked up): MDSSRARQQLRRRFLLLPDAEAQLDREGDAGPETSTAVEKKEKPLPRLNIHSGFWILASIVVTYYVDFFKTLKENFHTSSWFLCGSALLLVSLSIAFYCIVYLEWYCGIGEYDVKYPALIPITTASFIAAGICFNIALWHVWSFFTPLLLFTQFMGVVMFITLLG
UniProt Q8TBZ6, sequence (Q8TBZ6 whole entry, looked up): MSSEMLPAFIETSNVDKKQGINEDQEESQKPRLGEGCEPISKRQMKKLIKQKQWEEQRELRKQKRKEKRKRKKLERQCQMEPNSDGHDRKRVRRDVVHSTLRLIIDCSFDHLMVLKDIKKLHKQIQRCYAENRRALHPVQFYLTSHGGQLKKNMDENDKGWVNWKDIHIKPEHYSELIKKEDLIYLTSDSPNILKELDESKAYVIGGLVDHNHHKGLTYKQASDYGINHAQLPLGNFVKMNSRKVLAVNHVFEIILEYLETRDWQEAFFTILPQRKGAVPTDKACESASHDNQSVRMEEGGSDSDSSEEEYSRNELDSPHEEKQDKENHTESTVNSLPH
UniProt Q6NXR4, sequence (Q6NXR4 whole entry, looked up): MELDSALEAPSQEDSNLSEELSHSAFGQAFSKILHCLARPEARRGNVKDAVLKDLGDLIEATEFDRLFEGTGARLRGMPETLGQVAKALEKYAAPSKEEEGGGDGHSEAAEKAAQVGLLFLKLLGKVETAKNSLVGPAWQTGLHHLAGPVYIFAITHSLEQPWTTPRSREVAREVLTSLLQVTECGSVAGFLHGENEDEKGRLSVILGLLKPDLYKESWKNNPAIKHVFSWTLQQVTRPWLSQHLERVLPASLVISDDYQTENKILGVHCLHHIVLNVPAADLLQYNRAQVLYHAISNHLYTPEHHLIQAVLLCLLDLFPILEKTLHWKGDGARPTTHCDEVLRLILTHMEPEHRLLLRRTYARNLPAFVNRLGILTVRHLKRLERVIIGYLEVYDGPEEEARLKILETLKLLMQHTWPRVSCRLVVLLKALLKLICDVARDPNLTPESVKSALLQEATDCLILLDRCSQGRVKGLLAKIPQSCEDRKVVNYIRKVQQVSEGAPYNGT
UniProt O15213, sequence (O15213 whole entry, looked up): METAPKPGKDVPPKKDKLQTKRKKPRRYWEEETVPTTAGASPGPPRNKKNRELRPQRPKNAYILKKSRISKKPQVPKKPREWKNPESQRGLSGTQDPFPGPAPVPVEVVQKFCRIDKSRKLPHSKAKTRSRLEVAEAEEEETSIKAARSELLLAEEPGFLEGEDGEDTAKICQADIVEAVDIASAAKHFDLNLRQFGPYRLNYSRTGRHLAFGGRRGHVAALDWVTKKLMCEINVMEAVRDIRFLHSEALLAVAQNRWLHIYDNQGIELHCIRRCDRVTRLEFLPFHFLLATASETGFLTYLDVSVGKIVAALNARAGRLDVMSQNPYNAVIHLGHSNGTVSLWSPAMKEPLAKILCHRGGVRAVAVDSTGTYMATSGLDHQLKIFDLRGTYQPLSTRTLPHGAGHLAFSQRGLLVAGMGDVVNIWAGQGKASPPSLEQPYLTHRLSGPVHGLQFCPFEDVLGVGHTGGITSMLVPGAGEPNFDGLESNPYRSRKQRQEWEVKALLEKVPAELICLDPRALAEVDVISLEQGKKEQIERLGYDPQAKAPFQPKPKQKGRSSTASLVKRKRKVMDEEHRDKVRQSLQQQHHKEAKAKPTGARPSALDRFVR
UniProt Q01081, sequence (Q01081 whole entry, looked up): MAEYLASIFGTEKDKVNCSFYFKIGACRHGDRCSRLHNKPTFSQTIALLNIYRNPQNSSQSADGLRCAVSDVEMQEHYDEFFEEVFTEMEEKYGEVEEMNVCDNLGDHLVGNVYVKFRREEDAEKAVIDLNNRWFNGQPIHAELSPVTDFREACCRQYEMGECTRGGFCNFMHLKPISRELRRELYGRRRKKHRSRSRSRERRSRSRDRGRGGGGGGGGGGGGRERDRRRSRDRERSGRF
UniProt Q9UL33, sequence (Q9UL33 whole entry, looked up): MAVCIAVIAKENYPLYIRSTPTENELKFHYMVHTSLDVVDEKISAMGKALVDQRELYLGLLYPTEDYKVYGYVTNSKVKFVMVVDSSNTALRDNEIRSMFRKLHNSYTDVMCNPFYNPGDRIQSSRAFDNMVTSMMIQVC
UniProt Q86SZ2, sequence (Q86SZ2 whole entry, looked up): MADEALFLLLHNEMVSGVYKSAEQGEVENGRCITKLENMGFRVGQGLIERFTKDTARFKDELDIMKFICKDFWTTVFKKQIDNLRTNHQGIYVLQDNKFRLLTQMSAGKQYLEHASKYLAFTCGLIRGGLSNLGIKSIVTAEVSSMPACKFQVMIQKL

log2 fold change, inactive:
TMEM223 (UniProt A0PJW6) 0, USP25 isoform 3 (UniProt Q9UHP3) 0.052, VPS41 (UniProt P49754) 0.026, WDR47 (UniProt O94967) -0.048, TMEM128 (UniProt Q5BJH2) 0.108, WDR41 (UniProt Q9HAD4) -0.026, TMEM9 (UniProt Q9P0T7) 0.064, VPS51 (UniProt Q9UID3) 0.001, TYW1 (UniProt Q9NV66) -0.056, TUBAL3 (UniProt A6NHL2) -0.102, TOM1L1 (UniProt O75674) 0.028, TPR (UniProt P12270) 0.024, TP53BP1 isoform 2 (UniProt Q12888) 0.019, TRAPPC2L (UniProt Q9UL33) 0.24, U2AF1 isoform 2 (UniProt Q01081) 0.022, TMEM9B (UniProt Q9NQ34) -0.006, VPS37A (UniProt Q8NEZ2) 0.094, WEE1 (UniProt P30291) 0.296, TNFAIP8 isoform 4 (UniProt O95379) -0.047, UBAP2L isoform 5 (UniProt Q14157) -0.012, WDR43 (UniProt Q15061) -0.039, UFD1 isoform 1 (UniProt Q92890) 0.021, TRAPPC6B (UniProt Q86SZ2) 0.032, UCHL5 isoform 3 (UniProt Q9Y5K5) 0.077, XPOT (UniProt O43592) 0.053, TMEM208 (UniProt Q9BTX3) 0.046, UFM1 (UniProt P61960) 0.055, UQCR10 (UniProt Q9UDW1) -0.127, USP7 (UniProt Q93009) 0.012, WDR46 (UniProt O15213) 0.154, TTI2 (UniProt Q6NXR4) 0.032, XPO1 (UniProt O14980) -0.04, TRMT10A (UniProt Q8TBZ6) -0.01, TMEM87B (UniProt Q96K49) -0.007, VPS13B (UniProt Q7Z7G8) 0.121, VPS33A (UniProt Q96AX1) 0.054, VWA3B isoform 6 (UniProt Q502W6) -0.256

Compound: CC(C)N(C[C@H]1O[C@@H](n2cnc3c(N)ncnc32)[C@H](O)[C@@H]1O)[C@H]1C[C@@H](CCc2nc3cc(C(C)(C)C)ccc3[nH]2)C1 [pinometostat]
Assay: as above
Method in brief: as §1

log2 fold change, inactive:
TMEM223 (UniProt A0PJW6) -0.019, USP25 isoform 3 (UniProt Q9UHP3) 0.001, VPS41 (UniProt P49754) 0.037, WDR47 (UniProt O94967) -0.017, TMEM128 (UniProt Q5BJH2) 0.122, WDR41 (UniProt Q9HAD4) 0.012, TMEM9 (UniProt Q9P0T7) -0.042, VPS51 (UniProt Q9UID3) 0.05, TYW1 (UniProt Q9NV66) 0.005, TUBAL3 (UniProt A6NHL2) -0.108, TOM1L1 (UniProt O75674) -0.023, TPR (UniProt P12270) -0.001, TP53BP1 isoform 2 (UniProt Q12888) 0.021, TRAPPC2L (UniProt Q9UL33) 0.001, U2AF1 isoform 2 (UniProt Q01081) -0.04, TMEM9B (UniProt Q9NQ34) 0.015, VPS37A (UniProt Q8NEZ2) 0.045, WEE1 (UniProt P30291) 0.066, TNFAIP8 isoform 4 (UniProt O95379) -0.065, UBAP2L isoform 5 (UniProt Q14157) -0.032, WDR43 (UniProt Q15061) -0.035, UFD1 isoform 1 (UniProt Q92890) -0.04, TRAPPC6B (UniProt Q86SZ2) -0.036, UCHL5 isoform 3 (UniProt Q9Y5K5) -0.044, XPOT (UniProt O43592) 0.03, TMEM208 (UniProt Q9BTX3) 0.081, UFM1 (UniProt P61960) 0.013, UQCR10 (UniProt Q9UDW1) -0.016, USP7 (UniProt Q93009) 0.024, WDR46 (UniProt O15213) 0.242, TTI2 (UniProt Q6NXR4) 0.016, XPO1 (UniProt O14980) -0.013, TRMT10A (UniProt Q8TBZ6) 0.042, TMEM87B (UniProt Q96K49) 0.065, VPS13B (UniProt Q7Z7G8) 0.007, VPS33A (UniProt Q96AX1) 0.099, VWA3B isoform 6 (UniProt Q502W6) 0.079
